Screen size: about 1,200 compounds; about 210 (18%) were called active. Rule as the data show it: active = inhibition above about 30%; inactive = the rest. Only a sample is shown.
test: fluorescence readout artefact check – biochemical, HTRF, uHTS, artefact control for SUMOylation inhibitor project, confirmation (AID 2069); details: HTRF interference counterscreen, at 35 µM, hits give high values

For N#Cc1c(N(CCO)CCO)nc(N)c2c(N)nc3c(c12)CC(=O)N3Cc1cccs1, which inhibition is on record?
Its inhibition is 25.1% (inactive).

Which inhibition does the source give for O=[N+]([O-])c1ccc(C=Nc2ccc(Cl)c([N+](=O)[O-])c2)s1 here?
The inhibition was 6.5% (inactive).

With COc1ccc(N2C3=C(CC4=C2CCCC4=O)C(=O)CCC3)cc1 as the molecule, how does the inhibition read?
Its inhibition is 18.1% (inactive).

With CC(=O)c1sc2nc(-c3ccco3)ccc2c1N as the molecule, how does the inhibition read?
The inhibition was 48.3% (active).

With Cc1ccc(/C=N/NC(=O)c2cccc(S(=O)(=O)Nc3cccc(Cl)c3)c2)o1 as the molecule, how does the inhibition read?
The inhibition was 9.55% (inactive).

With NS(=O)(=O)c1ccc(NC(=O)c2ccc(-c3ccccc3)cc2)cc1 as the molecule, how does the inhibition read?
Its inhibition is -3.1% (inactive).

With Cc1cc(/C=C2\C(=N)N3N=C(c4ccco4)SC3=NC2=O)c(C)n1Cc1ccccc1 as the molecule, how does the inhibition read?
Its inhibition is 7.7% (inactive).

With COc1ccc(CCN2Cc3c(cccc3[N+](=O)[O-])C2=O)cc1OC as the molecule, how does the inhibition read?
The inhibition was -1.3% (inactive).

Which inhibition does the source give for O=C(NCCNc1ccc2ccccc2c1)c1cccn2c(=O)c3sccc3nc12 here?
Its inhibition is 5.05% (inactive).

With Cc1[nH]n(-c2ccccc2)c(=O)c1C(c1cccc([N+](=O)[O-])c1)c1c(C)[nH]n(-c2ccccc2)c1=O as the molecule, how does the inhibition read?
The inhibition was -11.2% (inactive).

Which inhibition does the source give for S=C(Nc1ccc2nc(-c3ccccn3)c(-c3ccccn3)nc2c1)N1CCOCC1 here?
The inhibition was 10.8% (inactive).

Which inhibition does the source give for O=[N+]([O-])c1c(NCCO)cc(N2CCCCCC2)c2nonc12 here?
The inhibition was 22.4% (inactive).

For O=c1oc2cc(O)ccc2cc1-c1ccc(F)cc1, which inhibition is on record?
The inhibition was 45.8% (active).

Which inhibition does the source give for Cc1ccc(-n2c(SCC(=O)N/N=C/c3ccccc3C(=O)O)nnc2-c2ccc(Cl)cc2)cc1 here?
The inhibition was 5.25% (inactive).

Which inhibition does the source give for O=C(NC(=S)Nc1cccc2c(O)cccc12)c1ccccc1[N+](=O)[O-] here?
Its inhibition is -1.65% (inactive).

With COc1ccc(S(=O)(=O)C(C#N)c2nc3ccccc3nc2N2CCCCC2)cc1 (stereo not drawn) as the molecule, how does the inhibition read?
The inhibition was -7.95% (inactive).

Which inhibition does the source give for Cn1c(=O)c(Nc2ccc(O)cc2)c2c3c(cccc31)C(=O)c1ccccc1-2 here?
The inhibition was -3.25% (inactive).

With CCOc1ccc2c(c1)C(NC(C)=O)C(=O)N2CCN1CCOCC1 (stereo not drawn) as the molecule, how does the inhibition read?
The inhibition was 37.8% (active).

Which inhibition does the source give for CCN(c1ccccc1)c1cc2ccccc2c(=O)[nH]1 here?
The inhibition was 37% (active).

For Oc1ccc(N=Cc2ccc(OCc3ccccc3)cc2)cc1, which inhibition is on record?
The inhibition was -5.35% (inactive).

For CCOc1ccc(NC(=S)Nc2ccc3nsnc3c2)cc1, which inhibition is on record?
Its inhibition is 19.4% (inactive).

For Cc1ccc(C(=O)NC2(O)C(=O)c3ccccc3C2=O)cc1C, which inhibition is on record?
Its inhibition is 29.6% (inactive).

For Oc1ccc2ccccc2c1C=NCc1cn2ccsc2n1, which inhibition is on record?
Its inhibition is 0.1% (inactive).

Which inhibition does the source give for COc1cc2c(cc1OC)C(C)=NC1(CCCCC1)C2 here?
The inhibition was 31.6% (active).

With CCCNC(=O)c1ccc2c(=O)c(O)c(-c3ccsc3)[nH]c2c1 as the molecule, how does the inhibition read?
Its inhibition is 46.5% (active).

With CCOC(=O)Cn1c2ccccc2c2nc3ccccc3nc21 as the molecule, how does the inhibition read?
The inhibition was 25.7% (inactive).

With Cc1ccc(C2Nc3cccc4cccc(c34)N2)s1 as the molecule, how does the inhibition read?
Its inhibition is -32.4% (inactive).

For COCCNC(=O)Nc1ccc2nc(-c3ccco3)c(-c3ccco3)nc2c1, which inhibition is on record?
Its inhibition is 52.4% (active).

With Cc1[nH][nH]c(=O)c1C(c1ccc(-c2ccccc2C(=O)O)o1)c1c(C)[nH][nH]c1=O as the molecule, how does the inhibition read?
The inhibition was 9.65% (inactive).

Which inhibition does the source give for O=[N+]([O-])c1cccc(C=Nc2cccc3ccccc23)c1O here?
Its inhibition is 29.6% (inactive).

Which inhibition does the source give for N=c1c(S(=O)(=O)c2ccc(Cl)cc2)cc2c(=O)n3ccccc3nc2n1Cc1ccco1 here?
Its inhibition is -23.2% (inactive).

Which inhibition does the source give for COc1ccc2nc(/C(C#N)=C\c3ccc(C(=O)O)cc3)[nH]c2c1 here?
The inhibition was 47.6% (active).

With Cc1cc(NCCO)c2cc(O)ccc2n1 as the molecule, how does the inhibition read?
The inhibition was 57.5% (active).

With CN(C)c1cc(Cl)c2nonc2c1N as the molecule, how does the inhibition read?
Its inhibition is 4.85% (inactive).

With Cc1cccc2nc(-c3ccco3)c(Nc3ccc4c(c3)OCO4)n12 as the molecule, how does the inhibition read?
Its inhibition is -6.85% (inactive).

Which inhibition does the source give for COc1ccc(-c2nc3c(c(SCC(=O)Nc4cccc(O)c4)n2)Cc2c(CO)cnc(C)c2O3)cc1 here?
The inhibition was -1.05% (inactive).

For CC(=O)c1ccc(-c2ccc(/C=C(/Sc3n[nH]c(C)n3)C(=O)O)o2)cc1, which inhibition is on record?
The inhibition was -9.75% (inactive).

For CCc1ccc(NC(=O)C(CC)Sc2nc3cc4c(cc3c(=O)n2Cc2ccco2)OCO4)cc1 (stereo not drawn), which inhibition is on record?
Its inhibition is 6.65% (inactive).

For Cc1onc(-c2ccccc2Cl)c1C(=O)NCc1ccco1, which inhibition is on record?
The inhibition was 11.2% (inactive).

With S=c1[nH]nc(-c2cccnc2)n1/N=C/C=C/c1ccco1 as the molecule, how does the inhibition read?
Its inhibition is -1.7% (inactive).

With CC1=NN(c2ccccc2)C(=O)/C1=C\c1ccc(Br)s1 as the molecule, how does the inhibition read?
The inhibition was -10.7% (inactive).

With CC1=NN(c2ccc(C(=O)O)cc2)C(=O)/C1=C\c1ccc(OC(=O)c2cccs2)cc1 as the molecule, how does the inhibition read?
Its inhibition is 12.1% (inactive).

For N#Cc1c(N2CCCCC2)nc(N)c2c(N)nc(SCC(=O)O)cc12, which inhibition is on record?
Its inhibition is 14.9% (inactive).

For C=CCc1cccc(/C=N/NC(=O)CNc2cccc3ccccc23)c1O, which inhibition is on record?
The inhibition was 4.7% (inactive).

With N#C/C(=C/c1ccc(-c2cc(C(=O)O)cc(C(=O)O)c2)o1)c1nc2ccccc2s1 as the molecule, how does the inhibition read?
The inhibition was 13.9% (inactive).

With COc1ccc(C2C(C(C)=O)=C(O)C(=O)N2C)c(OC)c1 (stereo not drawn) as the molecule, how does the inhibition read?
The inhibition was -3.35% (inactive).

For CC(=O)c1ccc(NC(=O)Nc2cccnc2)cc1, which inhibition is on record?
The inhibition was 41.8% (active).

Which inhibition does the source give for Oc1ccc(Br)cc1CNc1cccc2cccnc12 here?
The inhibition was -17.6% (inactive).

Which inhibition does the source give for COc1ccc(/C=N/Nc2cc(N3CCCC3)nc(N3CCCC3)n2)cc1 here?
The inhibition was 27.9% (inactive).

With Cc1ccccc1NC(=O)Cn1c(O)c(N=NC(=O)c2ccccc2O)c2ccccc21 as the molecule, how does the inhibition read?
Its inhibition is 11.2% (inactive).

For O=C(Nc1ccc(Br)cc1)c1ccc(N2C(=O)C3CC=C(Cl)CC3C2=O)cc1 (stereo not drawn), which inhibition is on record?
The inhibition was -0.95% (inactive).

With CN(C)/C=C1\Oc2ccc3ccccc3c2C1=O as the molecule, how does the inhibition read?
The inhibition was -6.85% (inactive).

Which inhibition does the source give for CCCCOc1ccc(/C=C/C(=O)Nc2ccc(C(N)=O)cc2)cc1 here?
Its inhibition is 10.9% (inactive).

Which inhibition does the source give for Cc1cccc(C(=O)NC2C(=O)NNC2c2ccc(Cl)cc2)c1 (stereo not drawn) here?
The inhibition was -5.5% (inactive).

With O=C1NC(=Nc2ccc(O)cc2)S/C1=C\C=C\c1ccco1 as the molecule, how does the inhibition read?
Its inhibition is 8.5% (inactive).

For COc1ccc(C(=O)N2CCC(O)(c3ccc(F)cc3)CC2)cc1OC, which inhibition is on record?
The inhibition was 39% (active).

Which inhibition does the source give for CCn1c(NC(=O)c2ccccc2)nc2ccccc21 here?
The inhibition was 1.3% (inactive).

Which inhibition does the source give for CC1CCCN(C2=C(NS(=O)(=O)c3ccc(Br)cc3)C(=O)c3ccccc3C2=O)C1 (stereo not drawn) here?
The inhibition was -7.35% (inactive).

Source: PubChem BioAssay AID2069 (Sanford-Burnham Center for Chemical Genomics, 2009)
